RE007 growth inh: less growth of the S. pombe RE007 Vpr strain; S. pombe RE007 Vpr strain, BacTiter-Glo ATP luminescence, 24 h; Potency, µM (top dose mostly 92.2 µM), usual class: inhibitors; hit rate 0.21% among 360,000; active means well fitted falling curve with a large enough effect; inconclusive means small, poorly fitted or top-dose-only effect; inactive means no such curve, though single readings can be large or run the other way; further: nearly all actives have a fitted effect of over 50% in size
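Fission yeast strain RE007, carrying one chromosomally integrated HIV-1 vpr copy, was seeded at OD 0.01 in PMG+AL medium with 23 nL pinned compound. After 24 h at 30 °C and 99% humidity, viability was read by BacTiter-Glo luminescence.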
AMA1 RON2 block: disrupts binding of P. falciparum AMA1 to RON2; AID 720542; AlphaScreen AMA1-biotinylated RON2 peptide binding; hit rate 0.2% among 360,000; Potency, µM (highest dose often 58.2 µM), hits mostly inhibitors; further: nearly all actives have a fitted effect of over 45% in size
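AMA1 (3D7) with his tag at 25 nM final met compounds first, then biotinylated RON2 peptide at 25 nM; detection used donor plus acceptor beads, 10 µg/mL apiece, read by AlphaScreen after 30 min at room temperature.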
TbPYK inhibitor: blocks Trypanosoma brucei pyruvate kinase | Q57TT1 | TbPYK enzyme, Kinase-Glo Plus ATP luminescence, 45 min | Potency, µM (series often up to 76.8 µM), usual class: inhibitors | hit rate 0.12% among 410,000; further: nearly all actives have a fitted effect of over 50% in size
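Glycolytic pyruvate kinase of T. brucei was incubated with substrate, test compound and 130 uM ADP for 45 minutes at room temperature. Luminescent Kinase-Glo Plus signal was measured after 10 minutes.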
LmPK inh: blocks Leishmania mexicana pyruvate kinase activity | AID 1721 | purified LmPK, Kinase-Glo ATP luminescence, 1 h | hit rate 0.37% among 290,000 | Potency, µM (top dose mostly 57.5 µM), hits mostly inhibitors | Q27686
Target sequence (Q27686 whole entry, looked up): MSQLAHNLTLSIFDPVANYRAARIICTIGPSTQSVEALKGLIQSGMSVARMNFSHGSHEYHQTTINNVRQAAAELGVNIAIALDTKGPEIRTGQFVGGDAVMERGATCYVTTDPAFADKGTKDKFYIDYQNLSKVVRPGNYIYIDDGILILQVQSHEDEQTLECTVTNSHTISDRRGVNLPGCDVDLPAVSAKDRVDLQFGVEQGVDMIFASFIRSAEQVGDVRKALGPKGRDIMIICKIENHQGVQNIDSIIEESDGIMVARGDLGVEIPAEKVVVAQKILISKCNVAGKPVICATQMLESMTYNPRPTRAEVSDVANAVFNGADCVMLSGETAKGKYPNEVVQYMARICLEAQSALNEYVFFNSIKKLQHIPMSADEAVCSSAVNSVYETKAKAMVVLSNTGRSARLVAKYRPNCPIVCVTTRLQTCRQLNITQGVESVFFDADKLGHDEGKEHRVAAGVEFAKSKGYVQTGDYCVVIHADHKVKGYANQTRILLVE
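Purified LmPK (0.1 nM) with 0.5 mM PEP and 0.1 mM ADP in imidazole buffer pH 7.2 with MgCl2/KCl, 1 h at room temperature. ATP formed was read by luciferase luminescence and normalized to no-enzyme and uninhibited controls.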
Of the large screens only hits and unclear results are named; the others gave an inactive call. Only some compounds are listed: those with a hit (about 0.68% of all), similar ones and a draw of the others. Unless noted, the call rests on the fitted dose curve; in most records, active means well fitted curve in the direction sought with a large enough effect; inconclusive means small, poorly fitted or top-dose-only effect, or another doubt; inactive means no such curve, though single readings can be large; an effect the other way counts as inactive or inconclusive.

CCOC(=O)c1cccc(NC(=O)Nc2ccc3c(c2)N(C)C(=O)c2ccccc2S3)c1	none (no result: RE007 growth inh, AMA1 RON2 block, LmPK inh)
Cc1cc(N2CCOCC2)ccc1/C=C1/SC(=O)NC1=O	TbPYK inhibitor inconclusive, LmPK inh 15.8µM
O=C(Nc1ccccc1)c1nnsc1S(=O)c1ccc(Cl)cc1 (stereo not given)	RE007 growth inh 2.8µM, TbPYK inhibitor inconclusive
Cc1cc(N)n2nc(-c3ccccc3)cc2n1	RE007 growth inh inconclusive, LmPK inh 15.8µM
CC1=NN(c2ccccc2)C(=O)/C1=C/c1ccc[nH]1	AMA1 RON2 block 12.6µM
COc1ccc(C(=O)Nc2cc(C(=O)c3ccccc3)c(C)oc2=O)cc1	RE007 growth inh 11µM
Cc1c(C(=O)Nc2ccc(S(=O)(=O)Nc3ncccn3)cc2)oc2ccccc12	none (no result: LmPK inh)
CCN(Cc1ccccc1)S(=O)(=O)c1c(C)[nH]c(C)c1C(=O)N1CCCCC1	none
Cc1ccc(O)c(NC(=O)c2noc3c2CCCCC3)c1	none
CN(C)C(=O)Oc1ccc(OC(=O)c2ccccc2)cc1	TbPYK inhibitor inconclusive, LmPK inh 13µM
CN(C)c1ccc(NC(=O)c2ccc(COc3cccc(Cl)c3)o2)cc1	RE007 growth inh inconclusive, AMA1 RON2 block 28µM
O=C(NCc1c(Cl)cccc1Cl)c1ccc2nnsc2c1	none
Cc1ccc(-c2cc(O)cc3sc(=O)oc23)cc1C	RE007 growth inh 39.8µM
O=C(O)c1cc(/C=C/c2ccc(N3CCOCC3)c([N+](=O)[O-])c2)nc2ccccc12	LmPK inh inconclusive
COc1ccc(NC(=O)c2nc3ccccc3s2)cc1	LmPK inh 15.8µM
COC(=O)c1cc(-c2ccc(C)o2)nc2ccccc12	RE007 growth inh 11.2µM, TbPYK inhibitor 22.4µM
O=C(COC(=O)c1n[nH]c(=O)c2ccccc12)c1ccccc1	none
COc1cccc(C(=O)Nc2cccc(OC(C)=O)c2)c1	LmPK inh 25µM
CCOC1=CC2=C(C(=O)C(Cl)=CC2=O)[C@@H]2CN(S(=O)(=O)c3ccc(C)cc3)[C@@H](c3ccccc3)[C@H]12	TbPYK inhibitor 2.51µM (no result: LmPK inh)
CCN(CC)Cc1cc(O)c(CN(CC)CC)cc1O	AMA1 RON2 block 7.94µM, TbPYK inhibitor 10µM
O=c1c2ccccc2cnn1Cc1n[nH]c(=S)n1-c1ccc(F)c(Cl)c1	TbPYK inhibitor inconclusive
CC(c1ccccc1)n1c(-c2ccccc2F)n[nH]c1=S (stereo not given)	TbPYK inhibitor inconclusive, LmPK inh inconclusive
CCOC(=O)CNC1CC(=O)N(c2ccc(Br)cc2)C1=O (stereo not given)	RE007 growth inh 13µM
Cc1ccc(C(C)C)cc1OCCn1cncn1	none
CCN(CC)CCCNC1=C(Cl)C(=O)c2ccccc2C1=O	RE007 growth inh inconclusive
O=C1c2ccccc2C(=O)N1SC1CCCCC1	RE007 growth inh 44.7µM, TbPYK inhibitor inconclusive
Cc1ccsc1/C=N/n1c(-c2ccccc2)n[nH]c1=S	none
Cn1c(NC(=O)C[n+]2cc(-c3ccc(Cl)c(Cl)c3)n3c2CCC3)cc(=O)n(C)c1=O	RE007 growth inh 31.6µM
CCCOc1ccc(N2C(=O)CC(SCCN)C2=O)cc1 (stereo not given)	RE007 growth inh 7.94µM, AMA1 RON2 block 3.55µM
Cc1cc2nc3ccc(=[N+](C)C)cc-3sc2cc1N	RE007 growth inh inconclusive, TbPYK inhibitor inconclusive, LmPK inh 14µM
COC(=O)c1cc(NC(=O)c2ccccc2)c(=O)oc1C	none
CCOC(=O)/C(=N/Nc1ccc(OC)cc1)N1CCCc2ccccc21	AMA1 RON2 block 22.4µM
Cn1cccc1C(=O)C(=O)Nc1ccccc1	RE007 growth inh inconclusive, TbPYK inhibitor inconclusive, LmPK inh 16µM
COc1ccc(C(=O)NCC(c2ccc3c(c2)OCO3)N2CCN(c3ccccc3F)CC2)cc1 (stereo not given)	none (no result: RE007 growth inh, AMA1 RON2 block, LmPK inh)
COc1ccccc1CNC(=O)CNC(=O)[C@@H]1Cc2ccccc2CN1	none
COc1ccc(N2C(=O)CC(Sc3n[nH]c(-c4ccccc4)n3)C2=O)cc1 (stereo not given)	RE007 growth inh 18µM
CCN(CC)c1ccc(/C=N\NC(N)=O)cc1	none
c1nc(SSc2ncnc3nc[nH]c23)c2[nH]cnc2n1	TbPYK inhibitor 3.5µM (no result: LmPK inh)
O=C(Nc1nc(-c2cc3ccccc3oc2=O)cs1)c1ccc(Br)o1	none
O=C(c1nnsc1S(=O)c1ccc(Cl)cc1)N1CCOCC1 (stereo not given)	RE007 growth inh inconclusive
CC(=O)Nc1ccc(/C=C2\Sc3ccccc3C2=O)cc1	none
O=C1/C(=C/c2cccnc2)Sc2ccccc21	RE007 growth inh 28µM, LmPK inh inconclusive
O=C(Cc1coc2cc3c(cc12)CCC3)OCC(=O)N1CCCC1=O	none
CCOc1ccc(N2C(=O)CC(N)C2=O)cc1 (stereo not given)	RE007 growth inh 7.08µM
COc1ccc(/C=N/n2c(-c3cccs3)n[nH]c2=S)cc1	TbPYK inhibitor 1.3µM
Cc1ccc(/C=N/n2c(-c3cccs3)n[nH]c2=S)cc1	TbPYK inhibitor inconclusive
CCOCCCN(Cc1cc2cc(C)cc(C)c2[nH]c1=O)C(=O)N(CC)CC	none
Cc1nn(CCCNC(=O)C2CCCO2)cc1Br (stereo not given)	none
COc1cc(OC)cc(C(=O)N2CCC(C(=O)N3CCOCC3)CC2)c1	none
COC(=O)c1ccc(N2C(=O)CC(N(C)Cc3ccccc3)C2=O)cc1 (stereo not given)	RE007 growth inh 6.31µM
O=C(NCc1ccco1)c1ccccc1F	none
COc1cc(OC)cc(-n2nc(C(=O)N3CCC4(CC3)OCCO4)c3ccccc3c2=O)c1	none
COc1ccc(-n2c(-c3ccc(C(C)(C)C)cc3)n[nH]c2=S)c(OC)c1	TbPYK inhibitor inconclusive (no result: LmPK inh)
CCOc1cccc(-c2cc(C(=O)N/N=C/c3ccc(OC)c(CN4CCOCC4)c3)c3ccccc3n2)c1	none
O=c1c(Cl)c(NCCCO)cnn1-c1nc2ccccc2[nH]1	RE007 growth inh inconclusive, TbPYK inhibitor inconclusive, LmPK inh 14µM
Cc1nn(-c2ccccc2)c(OC(=O)c2cccc(Br)c2)c1S(=O)(=O)c1ccccc1	none (no result: RE007 growth inh, AMA1 RON2 block, LmPK inh)
O=C(/C=C/c1ccc(O)c(O)c1)OC1C(O)CC(OC(=O)/C=C/c2ccc(O)c(O)c2)(C(=O)O)CC1O (stereo not given)	TbPYK inhibitor inconclusive, LmPK inh 2µM
Cc1ccccc1NC(=O)C1CCCN(c2ncnc3onc(-c4ccc(F)cc4)c23)C1 (stereo not given)	none
S=c1[nH]c(-c2ccccc2)cn1/N=C/c1cccnc1	TbPYK inhibitor inconclusive, LmPK inh 3.55µM
CN(C=[N+](C)C)c1cccc2c1C(=O)c1ccccc1C2=O	AMA1 RON2 block 31.6µM
Cc1coc2cc3oc(=O)c(CCC(=O)NCc4ccc(Cl)cc4)c(C)c3cc12	none (no result: RE007 growth inh, AMA1 RON2 block, LmPK inh)
Cc1cc(NS(=O)(=O)c2ccc(NC(=O)c3oc4ccccc4c3C)cc2)no1	AMA1 RON2 block 30µM
Cc1ccc(O)c(C(=O)c2cnn(C(=O)Cc3csc(C)n3)c2)c1	RE007 growth inh 25.1µM
CN1\C(=C/C=C/C=C/C=[N+](C)C)C(C)(C)c2ccccc21	RE007 growth inh inconclusive, AMA1 RON2 block 22.4µM, TbPYK inhibitor inconclusive, LmPK inh 10µM

Assay outcomes deposited in PubChem BioAssay by National Center for Advancing Translational Sciences (NCATS).
